Measured values as given in PubChem BioAssay (EPA / NIEHS).
Activity calls are given as the source filed them. Rule for the calls: active = hit-call score of the fitted dose curve at least 0.9, where 1 is the maximum; inactive = score below 0.9.

assay: ATG_GATA_CIS: Attagene CIS-FACTORIAL HepG2 Assay for human GATA Binding Protein (AID 2282944); conditions: HepG2 GATA cis-element reporter, Attagene multiplex mRNA; actives raise or lower the signal
Procedure: ATG_CIS is a cell-based, multiplexed-readout assay that uses HepG2, a human liver cell line, with measurements taken at 24 hours after chemical dosing in a 24-well plate.ATG_GATA_CIS is one of 52 assay component(s) measured or calculated from the ATG_CIS assay. It is designed to make measurements of mRNA induction, a form of inducible reporter, as detected with fluorescence intensity signals by Reverse transcription polymerase chain reaction (RT-PCR) and Capillary electrophoresis technology.Data from the assay component ATG_GATA_CIS was analyzed into 1 assay endpoint. This assay endpoint, ATG_GATA_CIS, was analyzed with bidirectional fitting relative to DMSO as the negative control and baseline of activity. Using a type of inducible reporter, measures of mRNA for gain or loss-of-signal activity can be used to understand the reporter gene at the transcription factor-level as they relate to the gene GATA1. Furthermore, this assay endpoint can be referred to as a primary readout, because this assay has produced multiple assay endpoints where this one serves a reporter gene function. To generalize the intended target to other relatable targets, this assay endpoint is annotated to the dna binding intended target family, where the subfamily is GATA proteins.
Human liver HepG2 cells are transiently transfected with multiple reporter transcription units (MRTUs) in 6-well plates using FuGene 6 reagent (Roche; 3 ml FuGene/1 mg DNA). The MRTU constructs are regulated by a cis-regulating element (promoter). […] A major difference between the CIS and TRANS system is that in CIS activities of endogenous TFs are measured, whereas the TRANS assay evaluates changes in activities of exogenous, chimeric NR-Gal4 proteins. […] At the end of 24 hour incubation, total RNA was isolated using TriZol reagent (Invitrogen). The isolated RNA is then reverse-transcribed using oligo(dT) primer and Mo-MLV reverse transcriptase (Invitrogen) with DNAse I (Ambion) treatment for 30 min. The one-tenth of the produced cDNA was amplified by PCR using Taq DNA polymerase (Invitrogen) and two reporter sequence-specific primers. The PCR products were fluorescently labeled by primer extension with 6-arboxyfluorescein (6-FAM) 5'-labeled reporter sequence-specific primer (2 min at 95 C, 20 s at 68 C and 10 min at 72 C) and these products were digested with 5U of HpaI (New England Biolabs) for 2h at 37 C. The fragments were purified using Qiaquick PCR columns (Qiagen), analyzed on an ABI 3130xL genetic analyzer (Applied Biosystems) with peak positions identified by using a set of X-rhodamine (ROX)-labeled MapMarker1000 molecular weight standards (BioVentures). The raw capillary electrophoresis data was processed using Attagraph software (Attagene).

Row | SMILES | outcome
1 | O=NN1CCCC1 | inactive
2 | OCC(F)(F)OC(F)(F)C(F)(F)OC(F)(F)C(F)(F)OC(F)(F)F | inactive
3 | O=C(CBr)OCc1ccccc1 | inactive
4 | O=C(O)C(F)(F)C(F)(F)C(=O)O | inactive
5 | c1nc[nH]n1 | inactive
6 | CO/N=C(/C(=O)OC)c1ccccc1COc1ccccc1C | inactive
7 | FC(F)(F)c1ccc(Cl)cc1 | inactive
8 | CC1=C(C(=O)Nc2ccccc2)S(=O)(=O)CCO1 | inactive
9 | CCCCc1ccc(O)cc1 | inactive
10 | O=C(O)C(F)(F)OC(F)(F)C(F)(F)OC(F)(F)C(=O)O | inactive
11 | OCC(F)(F)OC(F)(F)C(F)(F)OC(F)(F)C(F)(F)OC(F)(F)CO | inactive
12 | O=C(O)C1C(C(=O)O)C2(Cl)C(Cl)=C(Cl)C1(Cl)C2(Cl)Cl (stereo not given) | inactive
13 | CC(C)(C)c1ccccc1OP(=O)(Oc1ccccc1)Oc1ccccc1 | inactive
14 | CC(O)C(F)(F)C(F)(F)F (stereo not given) | inactive
15 | N#C/C=C/c1ccccc1 | inactive
16 | N#Cc1cc([N+](=O)[O-])ccc1N | inactive
17 | CC(C)(C)N(NC(=O)c1ccc(Cl)cc1)C(=O)c1ccccc1 | inactive
18 | COP(=O)(CCC(=O)NCO)OC | inactive
19 | O=C(O)CF | inactive
20 | OCC1CO1 (stereo not given) | inactive

Row | SMILES | outcome
21 | N#Cc1c(-c2ccc(Cl)cc2)[nH]c(C(F)(F)F)c1Br | inactive
22 | CCCCCCCc1ccc(O)cc1 | inactive
23 | Cc1ccc(C(=O)Cl)cc1 | inactive
24 | CCOP(=S)(S)OCC | inactive
25 | Cc1ccc2c(c1N)C(=O)c1ccccc1C2=O | inactive
26 | Cn1[nH]nnc1=S | inactive
27 | NNC(N)=S | inactive
28 | Cc1ccc(N)cc1N | inactive
29 | CN(C)C(=O)Cl | inactive
30 | CCOP(=S)(OCC)SCS(=O)(=O)CC | inactive
31 | CCOc1ccc(C(C)(C)COCc2cccc(Oc3ccccc3)c2)cc1 | inactive
32 | C=C(C)C(=O)OCC1CO1 (stereo not given) | inactive
33 | CCOP(=S)(NC(C)C)Oc1ccccc1C(=O)OC(C)C (stereo not given) | inactive
34 | ClC1=C(Cl)C2(Cl)C3C(Cl)C(Cl)CC3C1(Cl)C2(Cl)Cl (stereo not given) | inactive
35 | c1ccc2c(c1)sc1ccccc12 | inactive
36 | CCOP(=O)(O)C(N)=O | inactive
37 | Nc1ccc(Cl)cc1 | inactive
38 | Nc1ccc2ccccc2c1 | inactive
39 | ClC(Cl)=C(c1ccc(Cl)cc1)c1ccccc1Cl | inactive
40 | C/C(=N\NC(=O)Nc1cc(F)cc(F)c1)c1ncccc1C(=O)O | inactive
